PubChem BioAssay AID1159580 (chemical genetic matrix, 2015)
Among all 5,500 compounds or so, about 2,000 (36%) were called active. Roughly 18% stayed inconclusive and do not appear here. Rule as the data show it: active = normalized growth mostly below about 0.91 (no sharp cut-off); inconclusive = no clear call, values can overlap the other calls; inactive = mostly above about 0.92. The list shows a part of the results.

Assay: chemical genetic growth profiling, strain panel (AID 1159580);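 also: tested at 20 µM; growth read once vehicle control cultures reached saturation at 30 °C; 1 = growth at the plate median or of vehicle wells; lower values mean less growth of the strain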
Conditions: growth OD

Measured: normalized growth

C1CCN(CCC2CCCCN2)CC1 (stereo not drawn)
inactive: S. cerevisiae deletion strains, locus YAL013W, strain DEP1, stronger effect = lower value 0.999 | S. cerevisiae deletion strains, locus YBR229C, strain ROT2, stronger effect = lower value 1.01 | S. cerevisiae deletion strains, locus YDL101C, strain DUN1, stronger effect = lower value 0.995 | S. cerevisiae deletion strains, locus YDL134C, strain PPH21, stronger effect = lower value 1 | S. cerevisiae deletion strains, locus YDR150W, strain NUM1, stronger effect = lower value 0.936 | S. cerevisiae deletion strains, locus YEL061C, strain CIN8, stronger effect = lower value 1.02 | S. cerevisiae deletion strains, locus YGR078C, strain PAC10, stronger effect = lower value 1 | S. cerevisiae deletion strains, locus YHR030C, strain SLT2, stronger effect = lower value 1.08 | S. cerevisiae deletion strains, locus YHR087W, strain rtc3, stronger effect = lower value 1 | S. cerevisiae deletion strains, locus YJR043C, strain POL32, stronger effect = lower value 1 | S. cerevisiae deletion strains, locus YJR075W, strain HOC1, stronger effect = lower value 0.998 | S. cerevisiae deletion strains, locus YKL190W, strain CNB1, stronger effect = lower value 0.998 | S. cerevisiae deletion strains, locus YLR039C, strain RIC1, stronger effect = lower value 1.01 | S. cerevisiae deletion strains, locus YLR058C, strain SHM2 (second series), stronger effect = lower value 1.01 | S. cerevisiae deletion strains, locus YLR085C, strain ARP6, stronger effect = lower value 1.01 | S. cerevisiae deletion strains, locus YLR262C, strain YPT6, stronger effect = lower value 1 | S. cerevisiae deletion strains, locus YML094W, strain GIM5, stronger effect = lower value 1.01 | S. cerevisiae deletion strains, locus YMR219W, strain ESC1, stronger effect = lower value 1 | S. cerevisiae deletion strains, locus YMR263W, strain SAP30, stronger effect = lower value 1.01 | S. cerevisiae deletion strains, locus YNL153C, strain GIM3, stronger effect = lower value 1 | S. cerevisiae deletion strains, locus YNL298W, strain CLA4 (second series), stronger effect = lower value 0.981 | S. cerevisiae deletion strains, locus YNL322C, strain KRE1, stronger effect = lower value 0.995 | S. cerevisiae deletion strains, locus YNR030W, strain Alg12, stronger effect = lower value 0.996 | S. cerevisiae deletion strains, locus YOL006C, strain TOP1, stronger effect = lower value 0.964 | S. cerevisiae deletion strains, locus YPL055C, strain LGE1, stronger effect = lower value 0.967 | S. cerevisiae deletion strains, locus YPL241C, strain CIN2, stronger effect = lower value 0.993 | S. cerevisiae deletion strains, locus YPR135W, strain CTF4, stronger effect = lower value 1.08 | S. cerevisiae strains, strain wild type, stronger effect = lower value 0.996
